The text below walks through data of PubChem BioAssay.

Test [1] can be described thus: Cy5 fluorescence interference with SSB-bound oligo, artefact control for HCV NS3 helicase inhibitor project, biochemical, NIH Clinical Collection, E. coli SSB (AID 743268; call rule not given here).
Test [2] has as its system Hepatitis C virus NS3 helicase. Nature of the test: HCV NS3 helicase inhibitors, primary screen, biochemical, fluorescence polarization, NIH Clinical Collection (AID 743270; call rule not given here). Conditions: NS3 helicase binding to Cy5-dT15 DNA, stronger effect = higher value, concentration not given here. (In general: Fluorescence polarisation rises when a labelled molecule tumbles more slowly, as on binding a larger partner.)

Test [3] has as its target Single-stranded DNA-binding protein (Escherichia coli (strain K12)) (UniProt P0AGE0). The experiment in a line: E. coli SSB displacement from DNA, counter-screen for HCV NS3 helicase inhibitor project, biochemical, fluorescence polarization, NIH Clinical Collection (AID 743271; in the data active = inhibition above about 28%). Conditions: stronger effect = higher value, concentration not given here. In general terms: The purpose of a counterscreen is to sort out artefacts and off-target activity.

Test [4] can be described thus: fluorescence interference in NS3h assay format, artefact control for HCV NS3 helicase inhibitor project, biochemical, NIH Clinical Collection (AID 743272; call rule not given here;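 note: HCV NS3 helicase with a Cy5 labelled single stranded DNA probe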). As to conditions: fluorescence interference counterscreen, stronger effect = lower value.
The nature of test [5]: viability rescue of complex I mutant cybrids, primary screen, cell-based, galactose medium, ATP luminescence (AID 1645843;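 active = z-score of at least 1.8 in each of two replicates, scored against plate mean and spread of sample wells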;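 note: positive z means more ATP and so rescue of galactose-driven cybrid death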). As to conditions: complex I mutant cybrid cells, 72 h, stronger effect = higher value.
For another test, the system named is F380Y/beta4. The experiment in a line: modulators of BK channel variants, profiling panel, selectivity assay, cell-based, U2OS BacMam, thallium flux, beta subunits (AID 1259406).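 Note: initial slope of Thallos dye fluorescence rise after thallium is added; log ratio against the mean of 0.3% DMSO vehicle wells on the same plate.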 As to conditions: at 30 µM.
The target of test [6] is Calcium-activated potassium channel subunit alpha-1 (Homo sapiens) + Leucine-rich repeat-containing protein 26 (Homo sapiens) (UniProt Q12791+Q2I0M4). Described as above. Conditions: F380Y/Slo1WT/gamma1, at 30 µM.
The subject of another test is R275C. The description is as above. As to conditions: at 30 µM.
The next test relates to R275C/beta1. The test is described as above. As to conditions: at 30 µM.
The next test deals with R275C/beta2Delta. Described as above. As to conditions: at 30 µM.
In a further test the test system is R275C/beta4. The description is as above. Conditions: at 30 µM.
The test system of the next test is R275C/Slo1WT/beta2. The test is described as above. As to conditions: at 30 µM.
A short description of test [7]: polyglutamine-triggered caspase-3 activation inhibitors, cell-based (AID 1583). As to conditions: polyglutamine-induced caspase-3 activation, cell assay; stronger effect = higher value;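 tested at 10 µM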.
The nature of test [8]: suppressors of polyQ aggregation in yeast, 75Q-TubU reporter (AID 1593). Conditions: Yeast 75Q polyglutamine aggregation reporter.
Test [9] in a line: inhibitors of mitochondrial cytochrome c release, biochemical, purified mitochondria (AID 1603).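 Note: mouse liver mitochondria challenged with calcium chloride; signal normalized to the plate average as 100%.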 As to conditions: stronger effect = lower value.
Test [10] can be described thus: inhibitors of polyQ protein aggregation (AID 1604). Conditions: polyglutamine-induced protein aggregation inhibition assay; stronger effect = higher value; tested at 2.5 µM.
Test [11] in a line: enhancers of glutamate uptake in motor neurons, MN-1 cell line (AID 1612).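 Note: tested at 1 µM final; 0% = mean of DMSO vehicle wells on each plate; positive means more glutamate uptake than control and negative means less.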 Conditions: MN-1 motor neuron cells, stronger effect = higher value.

Where “and” joins values, the source holds several entries; their conditions need not be identical. Equal entries are not always repeated. Calls of active or inactive are those of the source.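 Rule for the calls, unless noted: active = thallium flux through the channel raised or lowered by more than 3 SD from vehicle-only wells, actives on both sides; inactive = the rest.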

Calcium-activated potassium channel subunit alpha-1 (Homo sapiens) + Leucine-rich repeat-containing protein 26 (Homo sapiens), sequence (Q2I0M4 whole entry, looked up, one chain of several): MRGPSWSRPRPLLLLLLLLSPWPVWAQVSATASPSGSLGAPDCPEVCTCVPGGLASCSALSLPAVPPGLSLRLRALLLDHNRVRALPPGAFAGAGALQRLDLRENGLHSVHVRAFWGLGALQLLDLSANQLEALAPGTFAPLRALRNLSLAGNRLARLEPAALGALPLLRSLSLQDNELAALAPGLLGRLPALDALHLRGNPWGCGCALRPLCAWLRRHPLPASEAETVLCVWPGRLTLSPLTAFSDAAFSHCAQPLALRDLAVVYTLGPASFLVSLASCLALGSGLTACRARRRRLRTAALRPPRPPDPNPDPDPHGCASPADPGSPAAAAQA

As for `CCOC(=O)[C@H](CCc1ccccc1)N[C@H]1CCc2ccccc2N(CC(=O)O)C1=O`, the fluorescence ratio in test [1] is 1.03 (inactive); in [4], 1.04 (inactive). The inhibition was -1.98% (inactive) in [2] and 2.98% (inactive) in [3]. Also, in [5], the z-score is 0.145 (inactive). The log fold change Tl+ flux was 0.0138 (inactive) in the test on F380Y/beta4; 0.0131 (inactive) in [6]; 0.0199 (inactive) in the test on R275C; -0.0262 (inactive) with R275C/beta1; 0.041 (inactive) with R275C/beta2Delta; -0.0252 (inactive) in the test on R275C/beta4. Further, the log fold change Tl+ flux in the test with R275C/Slo1WT/beta2 is -0.00529 (inactive).
For the molecule `CC1=C(CC(=O)O)c2cc(F)ccc2/C1=C\c1ccc(S(C)=O)cc1` (stereo not given), the inhibition in [7] is 12.6%; in test [2], -7.73% (inactive); in test [3], -3.53% (inactive). Also, the score in [8] is 0.78. Moreover, in test [9], the cytochrome c release ratio came to 0.97. Moreover, in [10], the inhibition of aggregation was 78.9%. In [11], the glutamate uptake change is 3.54%. The fluorescence ratio in [1] was 1.04 (inactive); in test [4], 1.01 (inactive). Further, in test [5], the z-score is -0.94 (inactive) and -0.735 (inactive) and -0.12 (inactive). The log fold change Tl+ flux in the test on F380Y/beta4 was 0.0346 (inactive); in [6] it was 0.0386 (inactive); in the test with R275C, -0.0121 (inactive); with R275C/beta1 it was -0.0305 (inactive); in the test on R275C/beta2Delta, -0.0296 (inactive); with R275C/beta4, 0.044 (inactive). The log fold change Tl+ flux in the test with R275C/Slo1WT/beta2 was 0.0257 (inactive).
For the molecule `CCC(C)(C)C(=O)O[C@H]1C[C@@H](C)C=C2C=C[C@H](C)[C@H](CC[C@@H]3C[C@@H](O)CC(=O)O3)[C@H]21`, the fluorescence ratio in [1] was 1.04 (inactive); in [4] it was 0.92 (inactive). For the same molecule, the figures for the inhibition in test [2] and in test [3] were -1.36% (inactive) and 6.39% (inactive), respectively. For the same molecule, the z-score in test [5] was -1.4 (inactive) and -0.73 (inactive) and -0.85 (inactive). Further, the log fold change Tl+ flux in the test on F380Y/beta4 is -0.0747 (inactive); in test [6] it was 0.0806 (active); in the test on R275C, 0.0702 (inactive); with R275C/beta1, 0.116 (active); with R275C/beta2Delta, 0.0611 (inactive); in the test on R275C/beta4 it was 0.067 (inactive). Moreover, the log fold change Tl+ flux in the test on R275C/Slo1WT/beta2 is -0.0513 (inactive).
For `NC12CC3CC(CC(C3)C1)C2`, the inhibition in [7] is -8.1%; in [2], -0.45% (inactive); in test [3], -1.24% (inactive). The score in [8] is 1.77. The cytochrome c release ratio in test [9] is 0.94. In [10], this molecule registered an inhibition of aggregation of 63.2%. Besides, the glutamate uptake change in test [11] was -5.28%. Further, the fluorescence ratio is 0.99 (inactive) in test [1] and 0.97 (inactive) in test [4]. Besides, the z-score in [5] is 0.28 (inactive) and 0.225 (inactive) and 0.335 (inactive). Further, the log fold change Tl+ flux was 0.0492 (inactive) in the test with F380Y/beta4; 0.0152 (inactive) in [6]; -0.00425 (inactive) with R275C; 0.0102 (inactive) with R275C/beta1; 0.045 (inactive) in the test on R275C/beta2Delta; -0.0136 (inactive) with R275C/beta4. Moreover, the log fold change Tl+ flux in the test on R275C/Slo1WT/beta2 was 0.0148 (inactive).
As for `CCC1(c2ccccc2)C(=O)NCNC1=O`, the values for the inhibition in test [7], in test [2] and in test [3] were 9.61%, -2.27% (inactive) and -0.48% (inactive), respectively. In test [8], this molecule had a score of 1.24. Further, in test [9], the cytochrome c release ratio was determined as 1.19. This molecule came in with an inhibition of aggregation in test [10] of 63%. In addition, in [11], the glutamate uptake change was -24.4%. For the same molecule, the values for the fluorescence ratio in test [1] and in test [4] were 1.04 (inactive) and 0.97 (inactive), respectively. Also, in test [5], the z-score was 1.15 (inactive) and 0.365 (inactive) and 1.9 (inactive). Besides, the log fold change Tl+ flux was 0.00245 (inactive) in the test on F380Y/beta4; 0.023 (inactive) in test [6]; -0.0184 (inactive) in the test on R275C; -0.0109 (inactive) in the test with R275C/beta1; -0.0215 (inactive) with R275C/beta2Delta; 0.0127 (inactive) with R275C/beta4. Besides, in the test on R275C/Slo1WT/beta2, the log fold change Tl+ flux was -0.0237 (inactive).

The term inhibition denotes the drop in the measured response relative to a control, in per cent.
